Many of the other results were omitted from the sample, so the strongest signals are more common in it than they were.
Experiments:
Assay in all cases: glycan array binding signal (z-score within array); higher = stronger binding
Settings in all cases: glycan notation: IUPAC condensed, linker removed
Man(b1-4)GlcNAc = biological target: Man(b1-4)GlcNAc
In short: (§1)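 The binding signal is a Z-score computed within each array and averaged over linkers. Arrays of the same protein sequence at different concentrations or buffers were also averaged together. Data originate from 3228 arrays in the Consortium for Functional Glycomics database, kept only where the protein sequence was available.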

[1] = biological target: Neu5Ac(a2-3)Gal(b1-4)[Fuc(a1-3)]GlcNAc(b1-3)GalNAc
In short: as §1

[2] = biological target: Neu5Ac(a2-3)[GalNAc(b1-4)]Gal(b1-4)GlcNAc
In short: as §1

[3] = biological target: Neu5Ac(a2-6)Gal(b1-4)GlcNAc
In short: as §1

[4] = biological target: Neu5Ac(a2-8)Neu5Ac(a2-8)Neu5Ac
In short: as §1

B1: pullulanase (Streptococcus pyogenes), Q8KLP1 (protein)
chain: MKKKVNQGSKRYQYLLKKWGIGFVIAATGTVMLGCIPSILTHQVAAKTIVGLARDEAQQGDGNAKSGDGFQSSSKEAKPVLDSSSANPASIAEHHLRMHFKTLPAGESLGSLGLWVWGDVDQPSKDWPNGAITMTKAKKDDYGYYLDVPLAAKHRQQVSYLINNKAGENLSKDQHIPLLTPKMNEVWIDENYHAHAYRPLKKGYLRINYHNQSGHYDNLAVWTFKDVKTPTTDWPNGLDLSHKGPYGAYVDVPLKEGANEIGFLILDKSKTGDAIKVQPKDYLFKELDNHTQVFVKDTDPKVYNNPYYIDQVSLKGAEQTTPNEIKAIFTTLDGLDEDAVKQNIKITDKAGKTVAIDELTLDKDKSVMTLKGDFKAQGAVYTVTFGEVSQVARQSWQLKDKLYAYDGELGATLAKDGSVDLALWSPSADSVKVVVYDKQDQTKVVGQADLTKSDKGVWRAHLTSDSVKGISDYTGYYYLYEITRGQEKVMVLDPYAKSLAAWNDATATDDIKTAKAAFIDPSKLGPTGLDFAKINNFKKREDAIIYEAHVRDFTSDKALEGKLTHPFGTFSAFVEQLDYLKDLGVTHVQLLPVLSYFYANELDKTRSTAYTSSDNNYNWGYDPQHYFALSGMYSANPNDPALRIAELKNLVNEIHKRGMGVIFDVVYNHTARTYLFEDLEPNYYHFMNADGTARESFGGGRLGTTHAMSRRILVDSITYLTREFKVDGFRFDMMGDHDAAAIEQAFKAAKAINPNTIMIGEGWRTYQGDEGKKEIAADQDWMKATNTVGVFSDDIRNTLKSGFPNEGTAAFITGGAKNLEGLFKTIKAQPSNFEADAPGDVVQYIAAHDNLTLHDVIAKSINKDPKVAEEEIHKRIRLGNTMILTAQGTAFIHSGQEYGRTKQLLNPDYKTKVSDDKVPNKATLIDAVAQYPYFIHDSYDSSDAVNHFDWAKATDSIAHPISNQTKAYTQGLIALRRSTDAFTKATKAEVDRDVTLITQAGQDGIQQEDLIMGYQTVASNGDRYAVFVNADNKTRKVVLPQAYRYLLGAQVLADAEQVGVTAIAKPKGVQFTKEGLTIDGLTALVLKVSSKTANPSQQKSQTDNHQTKTPDGSKDLDKSLMTRPKRAKTNQKLPKTGEAPSKGLLAAGVALLLLAISLLMKRQKD
- glycan array binding signal (z-score) (Man(b1-4)GlcNAc): 0.398
- glycan array binding signal (z-score) [1]: 2.87
- glycan array binding signal (z-score) [2]: -0.879
- glycan array binding signal (z-score) [3]: 2.52
- glycan array binding signal (z-score) [4]: -0.738

From the supplement of paper PMC8728848
